Screening data: PubChem, National Center for Advancing Translational Sciences (NCATS)
Sampled rows, rich in hits. Any-hit rate of the full collection: about 12%.
Sfp PPTase inh = Sfp phosphopantetheinyl transferase inhibition; Potency, µM, for inactives: largest response in the series, negative = inhibition, most hits filed as inhibitors; Q9F4F7; 310,000 compounds, 3.5% hits; Biochemical Sfp PPTase activity, qHTS;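 further: the enzyme is Sfp with the accession as filed and its product quenches rhodamine fluorescence; 0% = enzyme reaction without inhibitor and -100% = no enzyme wells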
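Sfp 15 nM + cpd, 15 min RT; start w/ rhodamine-CoA 5 uM, BHQ-2-YbbR 12.5 uM (final); 50 mM Hepes pH 7.6, 10 mM MgCl2, 0.01% NP-40, 0.01% BSA; read 525/598 nm at 0 and 30 min.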
JMJD2A Tudor inh = blocks the human JMJD2A Tudor domain; AlphaScreen JMJD2A-Tudor / H3K4me3 peptide binding; Potency, µM (doses to about 114 µM), inactives show top-dose activity change, negative = inhibition, actives largely listed as inhibitors; 390,000 compounds, 4.4% hits; AID 504339; further: on the % scale 0 is the no-effect control and ±100 the full control effect; nearly all actives have a fitted effect of over 50% in size
Target sequence (O75164 whole entry, looked up, the tested form may be a part): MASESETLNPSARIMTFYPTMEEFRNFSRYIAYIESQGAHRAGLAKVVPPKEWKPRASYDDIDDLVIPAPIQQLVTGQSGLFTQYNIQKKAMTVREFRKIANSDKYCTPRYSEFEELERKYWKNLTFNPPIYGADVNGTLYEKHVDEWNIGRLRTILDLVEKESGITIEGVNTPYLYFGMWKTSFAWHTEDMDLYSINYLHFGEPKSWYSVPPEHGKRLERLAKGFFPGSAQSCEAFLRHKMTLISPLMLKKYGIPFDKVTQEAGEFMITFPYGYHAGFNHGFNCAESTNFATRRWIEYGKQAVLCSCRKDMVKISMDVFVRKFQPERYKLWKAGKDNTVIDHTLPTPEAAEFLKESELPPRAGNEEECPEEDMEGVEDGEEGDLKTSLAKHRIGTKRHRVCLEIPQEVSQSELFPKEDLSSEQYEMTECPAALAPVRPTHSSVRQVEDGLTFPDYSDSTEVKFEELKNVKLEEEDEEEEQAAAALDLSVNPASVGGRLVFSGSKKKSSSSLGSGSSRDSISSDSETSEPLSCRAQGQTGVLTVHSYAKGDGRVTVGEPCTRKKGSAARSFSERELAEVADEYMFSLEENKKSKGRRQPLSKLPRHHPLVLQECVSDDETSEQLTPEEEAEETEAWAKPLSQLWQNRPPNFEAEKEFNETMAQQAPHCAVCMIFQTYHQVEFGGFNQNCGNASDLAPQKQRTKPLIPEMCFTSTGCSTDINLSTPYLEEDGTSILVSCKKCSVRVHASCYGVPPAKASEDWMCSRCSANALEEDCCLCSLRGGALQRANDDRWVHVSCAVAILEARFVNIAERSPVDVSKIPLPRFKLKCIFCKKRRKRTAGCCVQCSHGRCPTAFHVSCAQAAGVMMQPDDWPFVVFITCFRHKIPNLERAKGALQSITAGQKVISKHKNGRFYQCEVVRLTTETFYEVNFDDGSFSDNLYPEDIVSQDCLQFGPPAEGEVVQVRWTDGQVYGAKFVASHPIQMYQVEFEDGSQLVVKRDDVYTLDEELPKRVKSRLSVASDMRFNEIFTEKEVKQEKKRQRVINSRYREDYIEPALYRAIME
BAZ2B block = blocks human BAZ2B; Q9UIF8; AlphaScreen BAZ2B-H3K14Ac peptide displacement; Potency, µM (series often up to 114 µM), inactives show at the highest dose activity change, negative = inhibition, usual class: inhibitors; 360,000 compounds, 4.4% hits; AID 504333; further: on the % scale 0 is the no-effect control and ±100 the full control effect; nearly all actives have a fitted effect of over 60% in size
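Complex of BAZ2B and biotin-H3K14Ac (50 nM apiece) forms over 30 min at RT, then faces library compounds up to 110 uM for another 30 min; AlphaScreen beads added, 20 min dark incubation, luminescence read.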
G9a block = inhibitors of human histone lysine methyltransferase G9a. Potency, µM (series often up to 102 µM), without a hit: at the top dose activity, negative = inhibition, hits mostly inhibitors. AID 504332. 350,000 compounds, 8.8% hits. Q96KQ7. G9a H3K9 monomethylation, AlphaScreen, 2 h; further: on the % scale 0 is the no-effect control and ±100 the full control effect; nearly all actives have a fitted effect of over 75% in size
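Chemiluminescent proximity detection of H3K9 monomethylation, read after 10 min bead incubation in the dark. Reaction: 20 nM G9a, 500 nM biotin-H3K9 peptide, 20 uM SAM cofactor, 2 h, room temperature, following 15 min enzyme-compound preincubation.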
HP1b chromo inh = blocks HP1-beta chromodomain binding to methylated histone tails; AlphaScreen HP1-beta / biotin-H3K9me3 peptide binding; Potency, µM (titrated, usually from 114 µM), without a hit: top-dose activity change, negative = inhibition, usual class: inhibitors; 390,000 compounds, 0.56% hits; further: nearly all actives have a fitted effect of over 70% in size
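Compound inhibition of the preformed complex between 50 nM HP1-beta and 50 nM biotinylated H3K9me3 peptide was read by AlphaScreen. Buffer was PBS pH 7.4 with 0.01% Tween-20. Incubations ran 30 min at room temperature, with 10 ug/mL donor/acceptor beads.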
L3MBTL1 inh = L3MBTL1 (human) inhibition; Q9Y468; AlphaScreen L3MBTL1–H3K9me1 peptide binding; Potency, µM (doses to about 57.1 µM), without a hit: at the top dose activity, negative = inhibition, most hits filed as inhibitors; 230,000 compounds, 0.66% hits; further: on the % scale 0 is the no-effect control and ±100 the full control effect; nearly all actives have a fitted effect of over 60% in size
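L3MBTL1 (50 nM) pre-complexed 30 min with biotinylated H3(1-15)K9me1 peptide (75 nM), then compounds added for 30 min at room temperature; AlphaScreen streptavidin donor/nickel chelate acceptor beads (10 ug/mL final) read after 30 min dark incubation.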
* hit, by the source's call; ? = inconclusive; . = no result shown; ! = not confirmed by another sample; [ ] = another dose, or the depositor's remark. The call rests on the fitted dose curve; in most records, active means well fitted curve in the direction sought with a large enough effect; inconclusive means small, poorly fitted or top-dose-only effect, or another doubt; inactive means no such curve, though single readings can be large; an effect the other way counts as inactive or inconclusive. Potency means the concentration at half of the fitted maximal effect.

SMILES	Sfp PPTase inh	JMJD2A Tudor inh	BAZ2B block	G9a block	HP1b chromo inh	L3MBTL1 inh
COc1ccc(/C=C2/C(=O)NC(=O)N(c3ccc(C)c(C)c3)C2=O)cc1CN1C(=O)c2ccccc2C1=O	39.8µM*	50.1µM*	50.1µM*	11.2µM*	-10.8%	2.3%
CCC(CC)N1CCN(C(=O)Cc2ccccc2)CC1	-7.4%	3.16µM*	?	11.2µM*	?	1.4%
O=C(OCCCCN1C(=O)c2ccccc2C1=O)c1ccc(Br)o1	14.6%	16.8%[57.1 µM]	-2.1%	27.6%[59 µM]	23.9%	24.5%
O=C(CN1CC(c2ccccc2)CC1=O)Nc1cccc(F)c1 (stereo not drawn)	-7.7%	-19.7%	-12.8%	-36.1%	2.0%	0.7%
Cc1ccc(-n2c(O)c(/C=N/Nc3ccccc3)c(=O)[nH]c2=O)cc1C	-7.6%	-23.8%	-23.7%	7.94µM*	25.3%	-16.0%
OCCN(Cc1ccccc1)Cc1cccc(F)c1	?	7.08µM*	44.7µM*	7.08µM*	?	-3.6%[11.4 µM]
O=c1ccc2cc(OC3O[C@H](CO)[C@@H](O)[C@H](O)[C@H]3O)c(O)cc2o1 (stereo partly drawn)	.	-7.2%	-3.8%	-38.1%[59 µM]	19.0%	4.6%
C[N+](C)(C)CC#CCN1CCCC1=O	6.7%	?	.	0.631µM*	-0.1%	.
[Hg+][c]1ccccc1	0.224µM*	.	.	?	.	.
O=C1C2CCN(CC2)C1Cc1ccccc1O (stereo not drawn)	17.9%	-5.2%	5.3%	9.1%	22.7%	-1.3%
CCOc1ccc(CN(CCc2ccc3c(c2)OCO3)Cc2cccc(Br)c2)cc1	.	5.01µM*	?	?	?	.
Cc1cc(C(=O)OCC(=O)Nc2ccc(F)cc2F)c(C)n1C1CC1	.	-9.8%	-4.7%	-4.8%[0.501 µM]	28.2%	-2.9%
Cc1c(N=Nc2c(O)n(Cc3ccccc3)c(=O)[nH]c2=O)c(=O)n(-c2ccccc2)n1C	7.2%	20µM*	10µM*	?	39.3%	?
O=C(Oc1cccnc1)c1ccc(Cl)cc1	21.0%	7.4%	?	?	32.3%	-5.6%
N#Cc1c(/N=C/c2c(O)n(Cc3ccco3)c(=O)[nH]c2=O)sc2c1CCCC2	79.4µM*	79.4µM*	?	-16.3%[0.0925 µM]	-23.3%	14.1µM*
C=CCn1c(O)c(/C(C)=N/NC(=S)Nc2ccccc2)c(=O)[nH]c1=O	35.5µM*	?	-2.6%	-124.3%[59 µM]	6.4%	.
CSc1ccc(Cl)c(C(=O)OCC(=O)N2CCN(C(=O)c3ccco3)CC2)c1	.	-21.1%	-7.0%	?	35.3%	-22.2%
Cc1ccc(CNC(=O)c2ccc(CSc3nc4ccncc4n3Cc3ccc(C)cc3)cc2)cc1	.	-17.4%	9.9%	20.3%[59 µM]	44.1%	.
CCCN(CC#CCOc1ccc(OC)cc1)CCC	-25.1%	6.31µM*	56.2µM*	8.91µM*	-46.6%	-0.3%
CC(Nc1cc(C)cc(C)c1)=[N+](C)CCNS(=O)(=O)c1ccc(Cl)cc1	-5.7%	?	-12.4%	8.91µM*	18.1%	.
CCCCC/C=C\C/C=C\C/C=C\C/C=C\CCCC(=O)OC(CO)CO	24.9%	.	.	36.7%[59 µM]	.	.
CSc1nc(N)c(N=Nc2ccc([As](=O)(O)O)cc2)c(=O)[nH]1	2.82µM*	?	-18.3%	8.91µM*	40.6%	-4.9%
Cc1ccc(-n2sc3ccccc3c2=O)cc1	1.26µM*	7.08µM*	7.94µM*	1.12µM*	?	-2.2%
CCOP(=S)(OCC)Oc1cc(C)nc(N(CC)CC)n1	-20.1%	.	.	.	.	.
Cc1c2ccncc2c(C)c2c1[nH]c1ccccc12	22.4µM*	-8.6%	56.2µM*	21.2µM*!	42.5%	7.5%
SMILES	Sfp PPTase inh	JMJD2A Tudor inh	BAZ2B block	G9a block	HP1b chromo inh	L3MBTL1 inh
C[C@]12CCC3C(CC[C@H]4C[C@H](O)CC[C@]34C)[C@@H]1CC[C@@H]2C(=O)CO (stereo partly drawn)	-10.2%	.	.	31.2%[59 µM]	.	.
CCOc1ccc(C2c3c(-c4ccccc4O)n[nH]c3C(=O)N2Cc2ccncc2)cc1 (stereo not drawn)	.	?	-30.3%	3.4%[59 µM]	24.9%	.
CC1CCC(NCCc2ccc3c(c2)OCO3)CC1 (stereo not drawn)	-0.1%	3.16µM*	?	?	?	-0.6%
C=CCc1ccc2c(c1)OCO2	16.6%	.	.	-4.3%[2.33 µM]	.	.
COc1ccc(-c2noc(=O)n2Cc2cc(C)ccc2C)cc1	12.8%	41.9%	-20.1%	-2.9%	56.0%	-6.6%
COc1ccccc1N=Nc1ccc(N)c(C)c1	1.0%	44.7µM*	35.5µM*	24.5%[2.33 µM]	?	.
COC(=O)C1=C(C(=O)OC)C2OC1c1cc3ccccc3cc12	.	89.1µM*	.	.	1.2%	.
NC(=O)CNC(=O)[C@H](Cc1ccccc1)NC(=O)[C@H](CCCN=C(N)N)NC(=O)[C@@H](N)Cc1ccc(O)cc1	19.3%	.	.	36.6%[59 µM]	.	.
COC1=C[C@H]2C3=C([C@H]2C1=O)[C@H](NC(C)=O)CCc1cc(OC)c(OC)c(OC)c13	26.7%	.	.	24.9%[21.5 µM]	.	.
COc1cc(C=C2C(=O)NC(=O)NC2=O)ccc1O	?	-9.4%	-8.4%	-11.4%[12.7 µM]	38.2%	0.0%
COc1cc(CN2CCc3nc(N4CCN(c5ccccn5)CC4)ncc3C2)cc(OC)c1OC	.	79.4µM*	50.1µM*	?	?	.
CCOc1ccc([N+](=O)[O-])cc1CNCCc1ccccc1	26.7%	-9.0%	-14.7%	2.9%	32.3%	-8.2%
COc1ccccc1C1Nc2ccccc2-n2c(-c3ccccc3)c3c(=O)n(C)c(=O)n(C)c3c21 (stereo not drawn)	.	-26.2%	-23.5%	?	49.9%	.
C=CCc1cc(C=C2C(=O)NC(=O)NC2=O)cc(OC)c1OCc1ccc(C(=O)O)cc1	56.2µM*	-27.4%	-7.4%	31.6µM*	44.1%	.
COc1cc(/C=C2\C(=O)NC(=O)N(c3ccc(C)cc3)C2=O)cc(OC)c1O	35.5µM*	-2.7%	4.1%	20µM*	25.5%	.
Nc1ccc(CCN2CCCC2)cc1	10.7%	2.7%	-18.9%	39.8µM*	32.7%	.
